From PubChem BioAssay
The list is not random: actives were taken first. Their share in the collection is about 1.5%.
PLC-gamma1 inh: PLC-gamma1 (human) inhibition, primary screen | P19174 | purified PLC-gamma1, fluorogenic substrate, fluorescence | inhibition, % at 12.2 µM | hit rate 0.84% among 370,000 | AID 720700
PLC-beta3 inh: blocks human PLC-beta3 enzyme activity; Purified PLC-beta3, fluorogenic substrate, fluorescence; inhibition, % at 12.2 µM; hit rate 0.18% among 370,000; AID 720704; in the data active means inhibition above about 11%
sPLA2-III inh: Inhibits HGIII-sPLA2 liposome hydrolysis, primary screen; hit rate 0.56% among 370,000; QFRET BODIPY PC-A2 liposome hydrolysis, fluorescence; inhibition, % at 12.2 µM; Q9NZ20;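 active means inhibition above mean plus 3 SD of compounds lying within the high and low control bounds, cut at about 19% in these data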
DAGLB inh: blocks human DAGLB lipase activity. HEK293T DAGLB membrane lysate, EnzChek fluorogenic substrate. inhibition, % at 5.17 µM. hit rate 0.059% among 340,000; in the data active means inhibition above about 34%
PLCgamma1 ctr: PLC-gamma1 inhibition, counter-screen for PLC-beta3 hits; shares compounds with PLC-gamma1 inh; purified PLC-gamma1, fluorogenic substrate, fluorescence; inhibition, % at 12.3 µM; hit rate 3.1% among 3,300; AID 743258
PLCbeta3 conf: human PLC-beta3 inhibition, confirmation. shares compounds with PLC-gamma1 inh. purified PLC-beta3, fluorogenic substrate fluorescence. inhibition, % at 12.3 µM. hit rate 1% among 3,300. AID 743261; in the data active means inhibition above about 11%
Numbers stand for hits; ! = a repeat was not active. Unless noted, no stated cut-off is given here; in the data, active means inhibition above about 9.5%; inactive means the rest.

How did COCCCNC(=O)CCc1nc(-c2ccccc2Cl)no1 do in these assays?
PLC-gamma1 inh: 10.8; PLC-beta3 inh: inactive; sPLA2-III inh: inactive; DAGLB inh: inactive; PLCgamma1 ctr: inactive; PLCbeta3 conf: inactive

How did O=C(Cc1ccccc1)N1CCC(Oc2cccnc2)CC1 do in these assays?
PLC-gamma1 inh: inactive; PLC-beta3 inh: inactive; sPLA2-III inh: inactive

Results for COc1ccc(S[C@]2(C(=O)N3CCOCC3)CC(=O)N(c3ccc(C#N)cc3)[C@@H]2c2ccc(OC)cc2)cc1 ?
PLC-gamma1 inh: inactive; PLC-beta3 inh: inactive; sPLA2-III inh: inactive

How did Cc1cc(C)cc(C(=O)OCCCN(C)C2CN(Cc3cn(Cc4ccccc4F)nn3)S(=O)(=O)C2)c1 (stereo not drawn) do in these assays?
PLC-gamma1 inh: inactive; PLC-beta3 inh: inactive; sPLA2-III inh: inactive

What do the screens show for `COCCn1c(SCC(=O)OC(C)C)nnc1-c1ccccc1`?
PLC-gamma1 inh: 12.4; PLC-beta3 inh: inactive; sPLA2-III inh: inactive; DAGLB inh: inactive; PLCgamma1 ctr: inactive; PLCbeta3 conf: inactive

Results for CC1CCN(C(=O)Cn2c(=O)n(CCCC(=O)NCc3ccco3)c(=O)c3sccc32)CC1 ?
PLC-gamma1 inh: 13.3; PLC-beta3 inh: inactive; sPLA2-III inh: inactive; DAGLB inh: inactive; PLCgamma1 ctr: inactive; PLCbeta3 conf: inactive

How did COc1ccc2c(c1)CCCC21NC(=O)N(CC(=O)N2CC(C)OC(C)C2)C1=O (stereo not drawn) do in these assays?
PLC-gamma1 inh: 13; PLC-beta3 inh: inactive; sPLA2-III inh: inactive; DAGLB inh: inactive; PLCgamma1 ctr: inactive; PLCbeta3 conf: inactive

What do the screens show for `O=C(Nc1cccc(S(=O)(=O)Nc2ccc(Cl)cc2)c1)c1ccccn1`?
PLC-gamma1 inh: 9.7; PLC-beta3 inh: inactive; sPLA2-III inh: inactive; DAGLB inh: inactive; PLCgamma1 ctr: inactive; PLCbeta3 conf: inactive

Results for COc1ccc(C(=O)NN=C(Cc2ccccc2)Cc2ccccc2)cc1OC ?
PLC-gamma1 inh: 11.1; PLC-beta3 inh: inactive; sPLA2-III inh: inactive; DAGLB inh: inactive; PLCgamma1 ctr: inactive; PLCbeta3 conf: inactive

How did CCOC(=O)C(Cc1ccccc1)NC(=O)CCc1c(C)nc2ncnn2c1C (stereo not drawn) do in these assays?
PLC-gamma1 inh: inactive; PLC-beta3 inh: inactive; sPLA2-III inh: inactive; DAGLB inh: inactive

What do the screens show for `Cc1ccc(S(=O)(=O)NC2=C(N3CCN(c4ccccc4F)CC3)C(=O)c3ccccc3C2=O)cc1`?
PLC-gamma1 inh: 14.6!; PLC-beta3 inh: inactive; sPLA2-III inh: inactive; DAGLB inh: inactive; PLCgamma1 ctr: 9.8; PLCbeta3 conf: inactive

Results for O=C(CN1C(=O)/C(=C/c2ccco2)SC1=S)Nc1ccc(C(=O)O)c(O)c1 ?
PLC-gamma1 inh: 57.9; PLC-beta3 inh: inactive; sPLA2-III inh: inactive; DAGLB inh: inactive; PLCgamma1 ctr: 40.1; PLCbeta3 conf: inactive

How did CCN(c1cccc(C(F)(F)F)c1)S(=O)(=O)c1ccc2c(c1)CCN2C(C)=O do in these assays?
PLC-gamma1 inh: 14; PLC-beta3 inh: inactive; sPLA2-III inh: inactive; DAGLB inh: inactive; PLCgamma1 ctr: inactive; PLCbeta3 conf: inactive

How did CCOC(=O)[C@@]12CCC3=C1N(CCC3)C(=O)[C@H](CC(=O)NCc1ccccc1)C2 do in these assays?
PLC-gamma1 inh: inactive; PLC-beta3 inh: inactive; sPLA2-III inh: inactive

What do the screens show for `CCCCOc1ccc(CSc2nnc(C)n2N)cc1[N+](=O)[O-]`?
PLC-gamma1 inh: inactive; PLC-beta3 inh: inactive; sPLA2-III inh: inactive; DAGLB inh: inactive

Results for COc1cc(/C(C)=N/NC(=O)CSc2nnc(C)s2)ccc1O ?
PLC-gamma1 inh: inactive; PLC-beta3 inh: inactive; sPLA2-III inh: inactive; DAGLB inh: inactive

Results for OC(CN1CCN(c2ncc(C(F)(F)F)cc2Cl)CC1)c1ccccc1 (stereo not drawn) ?
PLC-gamma1 inh: 13.4; PLC-beta3 inh: inactive; sPLA2-III inh: inactive; DAGLB inh: inactive; PLCgamma1 ctr: inactive; PLCbeta3 conf: inactive

How did O=C(NCC1CCCO1)C(c1cccnc1)N(C(=O)Cc1cccs1)c1cccnc1 (stereo not drawn) do in these assays?
PLC-gamma1 inh: 11; PLC-beta3 inh: 13; sPLA2-III inh: inactive; DAGLB inh: inactive; PLCgamma1 ctr: inactive; PLCbeta3 conf: inactive

What do the screens show for `Nc1[nH]c(C(=O)c2ccccc2)c(-c2ccc(Br)cc2)c1C(=O)N1CCN(CCO)CC1`?
PLC-gamma1 inh: inactive; PLC-beta3 inh: inactive; sPLA2-III inh: inactive

What do the screens show for `C=CCN=C1NC(c2cccc(F)c2)C(C(=O)OC)=C(C)N1Cc1cccc(C(F)(F)F)c1` (stereo not drawn)?
PLC-gamma1 inh: inactive; PLC-beta3 inh: inactive; sPLA2-III inh: inactive

What do the screens show for `C[C@@H]1OC(C2CCCCC2)N(C)[C@H]2C[C@H]3c4[nH]c5c(-c6ccc7c(c6)OCO7)cccc5c4CCN3C[C@@H]12` (stereo partly drawn)?
PLC-gamma1 inh: inactive; PLC-beta3 inh: inactive; sPLA2-III inh: inactive

How did COC(=O)C1CN(Cc2cn(CCC3OCCO3)nn2)CCS(=O)(=O)N1Cc1ccc(C)cc1 (stereo not drawn) do in these assays?
PLC-gamma1 inh: inactive; PLC-beta3 inh: inactive; sPLA2-III inh: inactive

How did O=C(CSc1nnnn1C1CCCC1)N1CCN(C(=O)c2ccco2)CC1 do in these assays?
PLC-gamma1 inh: inactive; PLC-beta3 inh: inactive; sPLA2-III inh: inactive; DAGLB inh: inactive

How did COc1ccc(-c2nnc(SC(C)C(=O)Nc3nccs3)n2Cc2ccccc2)cc1OC (stereo not drawn) do in these assays?
PLC-gamma1 inh: 9.8; PLC-beta3 inh: inactive; sPLA2-III inh: inactive; DAGLB inh: inactive; PLCgamma1 ctr: inactive; PLCbeta3 conf: inactive

Results for CN(c1ccc(F)cc1)S(=O)(=O)c1ccc(Cl)c(C(=O)Nc2ccncc2)c1 ?
PLC-gamma1 inh: inactive; PLC-beta3 inh: inactive; sPLA2-III inh: inactive; DAGLB inh: inactive

What do the screens show for `COc1ccc(NC(=O)COC(=O)CCC2CCCCC2)cc1`?
PLC-gamma1 inh: inactive; PLC-beta3 inh: inactive; sPLA2-III inh: inactive; DAGLB inh: inactive

What do the screens show for `N=c1sccn1CC(=O)NC(=O)NC1CCCC1`?
PLC-gamma1 inh: 17; PLC-beta3 inh: inactive; sPLA2-III inh: inactive; DAGLB inh: inactive; PLCgamma1 ctr: inactive; PLCbeta3 conf: inactive

Results for CCN(CC)C(=O)C1=C(C)N(Cc2ccc(C(C)(C)C)cc2)C(=O)C(CC(=O)NC2CCCC2)C1 (stereo not drawn) ?
PLC-gamma1 inh: 11.5; PLC-beta3 inh: inactive; sPLA2-III inh: inactive; DAGLB inh: inactive; PLCgamma1 ctr: inactive; PLCbeta3 conf: inactive

Results for COc1ccc(S[C@]2(C(=O)N(C)C)CC(=O)N(C(=O)C3CC3)[C@@H]2c2ccc(OC)cc2)cc1 ?
PLC-gamma1 inh: inactive; PLC-beta3 inh: inactive; sPLA2-III inh: inactive

What do the screens show for `Cc1c(C(=O)NCc2cccs2)oc2ccccc12`?
PLC-gamma1 inh: inactive; PLC-beta3 inh: inactive; sPLA2-III inh: inactive; DAGLB inh: inactive

Results for CCNC(=O)C1Cc2ccccc2CN1S(=O)(=O)c1ccc(F)cc1 (stereo not drawn) ?
PLC-gamma1 inh: inactive; PLC-beta3 inh: inactive; sPLA2-III inh: inactive; DAGLB inh: inactive

What do the screens show for `CN1/C(=C\C(=S)NC(=O)c2ccccc2Cl)C(C)(C)c2ccccc21`?
PLC-gamma1 inh: inactive; PLC-beta3 inh: inactive; sPLA2-III inh: inactive; DAGLB inh: inactive

Results for Cc1ccc([N+](=O)[O-])cc1CN1CCN(c2ncc(Cc3ccccc3)cn2)CC1 ?
PLC-gamma1 inh: inactive; PLC-beta3 inh: 14.3; sPLA2-III inh: inactive; PLCgamma1 ctr: inactive; PLCbeta3 conf: inactive

How did COc1ccc(NC(=O)C2CCCN(S(C)(=O)=O)C2)cc1OC (stereo not drawn) do in these assays?
PLC-gamma1 inh: 10; PLC-beta3 inh: inactive; sPLA2-III inh: inactive; DAGLB inh: inactive; PLCgamma1 ctr: inactive; PLCbeta3 conf: inactive

What do the screens show for `Cc1cc(C)cc(Nc2nc3ccccc3c(=O)[nH]2)c1`?
PLC-gamma1 inh: inactive; PLC-beta3 inh: inactive; sPLA2-III inh: inactive; DAGLB inh: inactive
